MITF inhib – inhibitors of MITF | TRPM1 promoter luciferase, luminescence, 24 h | inhibition, % (concentration not given with the values) | 37,000 compounds, 0.28% hits | AID 2240; in the data active = inhibition above about 85%; inconclusive = no clear call, values can overlap the other calls; inactive = below about 68%;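 note: human melanocyte line stably carrying TRPM1 promoter luciferase reporter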
PD-1 reversal – activators reversing PD-1 mediated T-cell inhibition; 29,000 tested, under 10 active; primary human CD4 T cells, PD-L1 beads, CellTiter-Glo 96 h; AID 2316; activation, % (no concentration beside the values); call rule not given here;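 note: 0% = median vehicle wells and 100% = positive control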
Shh pathway inh – Sonic Hedgehog pathway inhibition; Shh-LIGHT2 Gli-luciferase reporter, 30 h; inhibition, % (test concentration not listed); 22,000 compounds, 2.1% hits;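 active = mean inhibition across valid replicates above about 65%, limit read from the data; inconclusive = mean under the limit, yet half or more replicates past it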;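 note: pathway switched on by Shh-conditioned medium diluted 1 in 25 in low serum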
NOMO-1 viab – STK33 inhibitor candidate reducing NOMO-1 cell viability; 37,000 compounds, 7.5% hits; inhibition, % (test concentration not listed); AID 2330; NOMO-1 AML viability, CellTiter-Glo luminescence, 72 h; in the data active = inhibition above about 80%; inconclusive = no clear call, values can overlap the other calls
An asterisk follows results filed as active; ? = inconclusive; · = no result given. Hits are enriched below; roughly 7.9% of the tested compounds scored in any of these assays.

SMILES	MITF inhib	PD-1 reversal	Shh pathway inh	NOMO-1 viab
CCCCCCCC(=O)CCc1ccc(O)c(OC)c1	·	·	-15.0	·
O=C1Cc2c([nH]c3ccc(Br)cc23)-c2ccccc2N1	-34.1	4.7	-1.2	88.9*
C[C@@H]1CCCCO[C@@H](CN(C)Cc2ccc(C(=O)Nc3ccccc3N)cc2)[C@@H](C)CN([C@H](C)CO)C(=O)c2cc(NC(=O)Cc3ccccc3)ccc2O1	-3.1	0.0	·	127.0*
CC(Oc1cccc(Cl)c1)c1nc(-c2cccnc2)no1 (stereo unspecified)	-46.8	·	·	40.9
C[C@@H]1CN([C@@H](C)CO)C(=O)c2cccc(NC(=O)C3CCCCC3)c2O[C@@H]1CN(C)Cc1ccc(C(=O)Nc2ccccc2N)cc1	31.8	-4.5	·	126.6*
CC(=O)C(Sc1cc(C)nc(N)n1)C(=O)Nc1ccccc1 (stereo unspecified)	10.8	-5.8	·	15.7
C[C@H](CO)N1C[C@H](C)[C@H](CN(C)S(=O)(=O)c2ccc(Cl)cc2)Oc2c(NC(=O)c3ccc(-c4nccs4)cc3)cccc2C1=O	13.5	-1.4	94.6*	84.0*
C[C@@H]1CN([C@H](C)CO)C(=O)c2cccc(NC(=O)c3nc4ccccc4s3)c2O[C@H]1CN(C)Cc1ccc(Cl)c(Cl)c1	14.4	-3.5	-15.1	91.3*
C[C@H](CO)N1C[C@H](C)[C@H](CN(C)Cc2ccc(Cl)c(Cl)c2)Oc2c(NC(=O)Nc3cccc4ccccc34)cccc2C1=O	45.8	-4.6	-12.1	106.5*
C[C@@H]1CN([C@H](C)CO)C(=O)Cc2cc(NC(=O)CCC(F)(F)F)ccc2O[C@@H]1CN(C)Cc1ccc(Cl)c(Cl)c1	15.7	-4.5	35.0	116.0*
C[C@H](CO)N1C[C@H](C)[C@@H](CN(C)Cc2ccncc2)Oc2ccc(NC(=O)Nc3ccc(C(F)(F)F)cc3)cc2C1=O	-42.4	·	-4.7	20.5
Cc1ccc(S(=O)(=O)Nc2ccc3c(c2)CC(=O)N([C@@H](C)CO)C[C@H](C)[C@H](CN(C)Cc2ccc(Oc4ccccc4)cc2)O3)cc1	9.7	3.3	28.4	120.4*
O=C(Cn1nnc(-c2ccccc2)n1)Nc1ccccc1C(=O)O	-35.1	·	·	-9.5
C[C@H](CO)N1C[C@H](C)[C@H](CN(C)Cc2ccncc2)Oc2ccc(NC(=O)Nc3ccccc3)cc2C1=O	4.5	0.4	-18.5	97.0*
C[C@@H]1CN([C@H](C)CO)C(=O)c2cc(NC(=O)Cc3cn(C)c4ccccc34)ccc2O[C@@H]1CN(C)C(=O)Nc1cccc2ccccc12	-14.0	-5.1	20.7	98.8*
CCCCC(=O)/C=C/n1c(=S)oc2ccccc21	-5.0	0.0	·	133.3*
Cc1cccc(OCC(=O)NC(=S)Nc2ccc(C)cc2O)c1	30.1	-11.1	·	102.1*
COc1ccc(S(=O)(=O)N(C)C[C@@H]2Oc3c(NC(=O)Nc4ccc(F)cc4)cccc3C(=O)N([C@H](C)CO)C[C@@H]2C)cc1	2.3	-0.6	67.9*	33.0
C[C@@H]1CN([C@@H](C)CO)C(=O)c2cc(NC(=O)Nc3ccc(C(F)(F)F)cc3)ccc2O[C@@H]1CN(C)S(=O)(=O)c1ccccc1	80.2	-1.1	?	89.9*
CCc1oc2ccccc2c1C(=O)c1ccc(OC(C)=O)cc1	32.2	-1.6	10.7	136.5*
COC(=O)C(C)Sc1nnc(-c2ccc(Br)cc2)o1 (stereo unspecified)	-5.0	0.2	-34.2	39.9
C[C@@H]1CN([C@H](C)CO)C(=O)Cc2cc(NC(=O)Nc3ccc(C(F)(F)F)cc3)ccc2O[C@@H]1CN(C)Cc1ccc(Cl)c(Cl)c1	3.3	·	21.5	79.3
C[C@H]1CN([C@@H](C)CO)C(=O)c2cccc(NC(=O)Nc3ccc(F)cc3)c2O[C@@H]1CN(C)Cc1ccc(Cl)c(Cl)c1	31.9	·	-6.9	108.8*
CC(=O)N/C(=C\c1ccccc1)C(=O)Nc1cccc(C#N)c1	2.3	-0.7	25.3	-3.3
C[C@@H]1CCCCO[C@@H](CN(C)Cc2ccccc2)[C@@H](C)CN([C@H](C)CO)C(=O)c2cc(NC(=O)CCCCCC(=O)Nc3ccccc3N)ccc2O1	-6.6	1.1	·	54.4
SMILES	MITF inhib	PD-1 reversal	Shh pathway inh	NOMO-1 viab
C[C@H]1CN([C@@H](C)CO)C(=O)Cc2cc(NS(=O)(=O)c3ccccc3)ccc2O[C@@H]1CN(C)Cc1ccccc1	-1.7	0.6	23.1	31.3
Cc1ccc(C)c(OC(=O)CS(=O)c2ccccc2[N+](=O)[O-])c1 (stereo unspecified)	23.4	-2.4	·	119.6*
N#C/C(=C\Nc1ccc(F)c(Cl)c1)S(=O)(=O)Cc1ccco1	9.5	0.3	-23.9	27.8
CC(C)CC1NC(=O)C(CC(C)C)N(O[C@@H]2O[C@H](COC(=O)CCC(=O)O)[C@@H](O)[C@H](O)[C@H]2O)C1=O (stereo partly specified)	50.0	-6.1	74.1*	118.5*
O=c1cc(CSc2ccc(Cl)cc2)c2ccc(O)cc2o1	-19.0	-1.2	-8.5	25.2
OC(Cc1ccccc1)(c1ccccc1)c1ccccc1N=Cc1ccc2c(c1)OCO2 (stereo unspecified)	14.5	0.3	14.7	90.5*
CC12CC3(C)CC(C)(C1)CC(C(=O)NC(=S)NC(C)(C)C)(C2)C3	-2.1	-0.1	-8.0	35.0
CCN(CC)S(=O)(=O)c1cccc(C(=O)O)c1	-3.6	0.1	·	12.0
COc1ccc(C(=O)Nc2sc3c(c2C(=O)NC2CCS(=O)(=O)C2)CCCC3)cc1OC (stereo unspecified)	6.8	0.6	·	-3.1
O=C(Nc1ccc(Br)cc1)C12CC3CC(CC(C3)C1)C2	-2.1	0.3	-14.5	9.8
Cc1noc(C)c1S(=O)(=O)Nc1ccc2c(c1)C(=O)N([C@H](C)CO)C[C@H](C)[C@@H](CN(C)C(=O)Nc1ccc(C(F)(F)F)cc1)OCCCC[C@@H](C)O2	24.7	-2.5	11.2	114.9*
CC(C)NC(=O)Nc1cccc2c1O[C@H](CN(C)S(=O)(=O)c1ccc(Cl)cc1)[C@@H](C)CN([C@H](C)CO)C2=O	0.5	0.7	-4.3	14.9
CC1CCC(O)C2C=CC(C)(O)C(C)(C(=O)CCO)C12 (stereo unspecified)	-6.5	-0.3	18.6	6.5
C[C@H]1CN([C@@H](C)CO)C(=O)c2cc(NC(=O)Nc3ccccc3)ccc2O[C@H]1CN(C)Cc1ccc(C(F)(F)F)cc1	6.8	0.8	·	14.3
C[C@H](CO)N1C[C@H](C)[C@H](CN(C)Cc2ccncc2)Oc2ccc(NC(=O)Cc3ccccc3)cc2C1=O	3.4	·	·	98.1*
C[C@@H]1CN([C@H](C)CO)C(=O)Cc2cc(NC(=O)CCCCCC(=O)Nc3ccccc3N)ccc2O[C@H]1CN(C)Cc1ccc(C(F)(F)F)cc1	11.9	0.7	·	114.3*
C[C@H]1CN([C@@H](C)CO)C(=O)c2cc(NC(=O)Cc3ccccc3)ccc2O[C@H]1CN(C)Cc1ccccc1	8.7	2.0	·	24.0
COc1ccc(C(=O)c2oc3ccccc3c2NC(=O)COc2ccc(C)cc2)cc1	-44.7	2.8	·	2.6
